Source: PubChem BioAssay
NadD block = inhibitors of Staphylococcus aureus NadD | purified NadD enzyme, colorimetric absorbance read-out | inhibition, % at 20 µM | hit rate 0.78% among 360,000; in the data active = inhibition above about 26%
rCAG RNA binder = molecules binding r(CAG) RNA repeats; inhibition, % at 3 µM; hit rate 1.3% among 370,000; r(CAG) RNA repeat, TO-PRO-1 dye displacement fluorescence;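 active = inhibition above the plate cutoff, the mean of all test compounds on that plate plus 3 SD, cut at about 35% in these data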;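 note: 0% = DMSO alone and 100% = 100 µM mitoxantrone as full dye displacement; higher means more dye released from RNA so lower well fluorescence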
NR3A LBD binder = NR3A (human) ligand-binding domain modulation; Tm shift relative to glycine control, % at 25 µM; NR3A LBD differential scanning fluorimetry, Tm shift; 0% = protein alone, 100% = glycine-bound protein; hit rate 2.5% among 340,000;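 active = melting temperature shift of at least 10% of the positive control shift, at one fixed dose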
FAS TE block = FAS thioesterase (human) inhibition; P49327; recombinant FAS-TE, OMFH fluorogenic substrate, fluorescence endpoint; inhibition, % at 15 µM; hit rate 0.67% among 360,000; AID 602261;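 active = compounds whose normalised, plate-corrected inhibition of enzyme fluorescence in the single-dose primary screen is 50% or more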;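 note: 0% = DMSO with enzyme and 100% = substrate without enzyme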
Target sequence (P49327 whole entry, looked up): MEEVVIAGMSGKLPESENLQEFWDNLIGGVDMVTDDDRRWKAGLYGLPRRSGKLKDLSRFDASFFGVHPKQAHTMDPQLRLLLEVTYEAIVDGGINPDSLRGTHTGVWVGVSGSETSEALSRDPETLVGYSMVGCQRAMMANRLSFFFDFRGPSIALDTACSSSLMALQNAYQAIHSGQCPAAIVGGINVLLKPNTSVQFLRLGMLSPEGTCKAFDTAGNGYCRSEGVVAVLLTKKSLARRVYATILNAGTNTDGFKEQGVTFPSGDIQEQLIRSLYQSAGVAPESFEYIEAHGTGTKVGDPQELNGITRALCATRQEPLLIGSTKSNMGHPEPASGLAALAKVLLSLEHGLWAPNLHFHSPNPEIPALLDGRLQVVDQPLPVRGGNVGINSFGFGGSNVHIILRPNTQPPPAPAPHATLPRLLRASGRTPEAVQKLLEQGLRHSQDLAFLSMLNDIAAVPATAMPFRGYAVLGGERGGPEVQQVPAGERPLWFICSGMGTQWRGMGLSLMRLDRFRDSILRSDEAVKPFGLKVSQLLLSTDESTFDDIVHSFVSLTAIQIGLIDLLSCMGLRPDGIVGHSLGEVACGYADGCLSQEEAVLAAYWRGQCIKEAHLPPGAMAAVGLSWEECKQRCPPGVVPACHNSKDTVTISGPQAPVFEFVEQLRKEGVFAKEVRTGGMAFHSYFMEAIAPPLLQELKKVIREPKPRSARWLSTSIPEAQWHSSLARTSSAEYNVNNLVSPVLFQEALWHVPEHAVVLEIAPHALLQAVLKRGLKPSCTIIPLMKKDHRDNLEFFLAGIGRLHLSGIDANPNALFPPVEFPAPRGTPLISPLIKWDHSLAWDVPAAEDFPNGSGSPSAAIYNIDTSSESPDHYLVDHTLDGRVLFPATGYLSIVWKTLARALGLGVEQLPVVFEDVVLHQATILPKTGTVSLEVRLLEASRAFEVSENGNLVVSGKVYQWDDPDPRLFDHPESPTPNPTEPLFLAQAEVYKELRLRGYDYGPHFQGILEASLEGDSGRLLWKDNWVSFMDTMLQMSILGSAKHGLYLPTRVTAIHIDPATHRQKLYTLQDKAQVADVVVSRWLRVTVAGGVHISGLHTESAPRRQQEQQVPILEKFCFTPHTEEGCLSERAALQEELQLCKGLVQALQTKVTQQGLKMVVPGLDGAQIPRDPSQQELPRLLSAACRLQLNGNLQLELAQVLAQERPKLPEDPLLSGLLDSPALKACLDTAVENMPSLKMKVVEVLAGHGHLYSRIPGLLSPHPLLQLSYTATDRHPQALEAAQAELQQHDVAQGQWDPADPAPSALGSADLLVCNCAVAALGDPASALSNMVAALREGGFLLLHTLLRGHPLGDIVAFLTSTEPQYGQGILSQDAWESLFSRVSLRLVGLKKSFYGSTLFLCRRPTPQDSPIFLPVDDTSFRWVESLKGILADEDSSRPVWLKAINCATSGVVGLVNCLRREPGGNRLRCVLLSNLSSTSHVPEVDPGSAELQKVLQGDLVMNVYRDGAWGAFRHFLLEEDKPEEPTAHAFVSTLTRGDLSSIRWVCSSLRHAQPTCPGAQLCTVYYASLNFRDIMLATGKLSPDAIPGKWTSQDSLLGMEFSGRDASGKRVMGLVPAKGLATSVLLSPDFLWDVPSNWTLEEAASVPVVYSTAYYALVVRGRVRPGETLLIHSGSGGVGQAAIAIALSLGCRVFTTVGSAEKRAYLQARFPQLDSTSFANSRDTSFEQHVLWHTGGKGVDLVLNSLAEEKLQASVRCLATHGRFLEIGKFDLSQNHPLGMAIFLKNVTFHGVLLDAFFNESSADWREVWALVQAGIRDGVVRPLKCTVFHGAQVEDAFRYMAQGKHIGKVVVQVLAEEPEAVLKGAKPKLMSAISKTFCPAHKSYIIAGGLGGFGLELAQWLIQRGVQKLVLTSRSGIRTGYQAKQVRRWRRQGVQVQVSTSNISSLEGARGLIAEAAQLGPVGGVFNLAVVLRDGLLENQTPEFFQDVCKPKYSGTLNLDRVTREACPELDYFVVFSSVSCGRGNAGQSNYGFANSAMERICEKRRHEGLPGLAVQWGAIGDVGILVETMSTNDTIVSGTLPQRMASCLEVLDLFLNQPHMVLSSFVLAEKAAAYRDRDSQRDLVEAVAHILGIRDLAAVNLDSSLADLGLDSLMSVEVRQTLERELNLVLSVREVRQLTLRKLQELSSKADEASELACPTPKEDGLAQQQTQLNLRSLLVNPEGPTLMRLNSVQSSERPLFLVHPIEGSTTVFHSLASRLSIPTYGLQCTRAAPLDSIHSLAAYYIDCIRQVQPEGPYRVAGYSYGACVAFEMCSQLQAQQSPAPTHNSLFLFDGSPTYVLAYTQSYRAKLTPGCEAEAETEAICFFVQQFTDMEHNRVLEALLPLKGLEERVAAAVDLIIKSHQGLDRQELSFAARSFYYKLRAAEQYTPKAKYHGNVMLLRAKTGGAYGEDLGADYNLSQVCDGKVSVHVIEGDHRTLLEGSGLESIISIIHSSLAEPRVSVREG
rCAG binder conf = r(CAG) RNA repeat binding, confirmation; shares compounds with rCAG RNA binder; TO-PRO-1 dye displacement fluorescence; hit rate 70% among 4,300; inhibition, % at 3 µM;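 active = inhibition above a per-plate cutoff, the mean inhibition of sample wells plus 3 SD, cut at about 35% in these data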;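 note: loss of TO-PRO-1 fluorescence as compound displaces dye from 1x1 AA loop RNA; 0% = DMSO only wells and 100% = 100 µM mitoxantrone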
dCAG dye counter = counter-screen for rCAG RNA binders: DNA CAG dye complex inhibitors; d(CAG) DNA oligo TO-PRO-1 dye displacement, fluorescence; AID 652068; shares compounds with rCAG RNA binder; hit rate 94% among 4,300; inhibition, % at 3 µM;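 active = inhibition above its plate's cutoff, the mean test-well inhibition plus 3 SD, cut at about 4.8% in these data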;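 note: 0% = DNA dye mix with DMSO and 100% = 100 µM mitoxantrone; hits displace the dye from DNA and so lower well fluorescence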
DNA CAG DR = counter-screen for rCAG binders: inhibitors of DNA CAG TO-PRO-1 complex; shares compounds with rCAG RNA binder; DNA CAG/GTC duplex TO-PRO-1 dye displacement fluorescence; IC50, µM; hit rate 20% among 250; in the data active = IC50 below about 10 µM
Starred values were filed as active, the others as inactive; i = inactive; / = no result shown. Sampled rows, rich in hits. Any-hit rate of the full collection: about 4.3%.

SMILES	NadD block	rCAG RNA binder	NR3A LBD binder	FAS TE block	rCAG binder conf	dCAG dye counter	others
COc1ccc(NC(=O)c2c(NC(=O)CCC(=O)O)sc(-c3ccccc3)c2C)cc1	7	50*	0	-1	57*	12*	DNA CAG DR=>30
Cc1ccc(NC(=O)CCC(=O)c2ccc(F)cc2)cc1Cl	-3	0	-2	7	/	/
COc1cc(/C=C2/CCC/C(=C\c3cc(O)c(OC)c(Cl)c3)C2=O)cc(Cl)c1O	50*	38*	1	10	30	10*
O=C(O)Cn1cc(/C=C2/SC(=O)N(CC(=O)N3CCCCCC3)C2=O)c2ccccc21	/	40*	-2	/	37*	10*
CC(=O)NS(=O)(=O)c1cccnc1Nc1ccc(Cl)c(Cl)c1	-4	37*	0	5	38*	14*
C[C@H]1Cn2nnc(-c3ccccc3)c2Cn2c3ccccc3c(=O)n21	/	7	/	/	/	/
Nc1ccn([C@@H]2O[C@H](C(=O)N[C@H](Cc3ccccc3)C(=O)N3CCN(CCO)CC3)[C@@H](O)[C@H]2O)c(=O)n1	/	0	/	/	/	/
COC(=O)[C@]12C[C@H](CC(=O)NCc3ccccc3)C(=O)N(CCc3ccc(OC)c(OC)c3)C1=C[C@H](COCc1ccccc1)O[C@@H]2C	/	6	/	/	/	/
Brc1cccc(OCCCN2CCCCCC2)c1	-4	2	-17	-6	/	/
N#CCC(=O)Nc1sc2c(c1C(N)=O)CCCC2	1	35*	-1	2	3	4.5*
O=S1(=O)N[C@H](Cc2ccccc2)COc2cccc(F)c21	/	3	/	/	/	/
O=C(COc1ccccc1Cl)Nc1ccccc1C(=O)Nc1cccc(C(=O)O)c1	-1	40*	7	-2	23	2
CC(C)(C)c1ccc(OCC(=O)Nc2ccc(C(=O)Nc3ccccc3C(=O)O)cc2)cc1	28	43*	9	29	88*	67*
C[C@@H]1COc2cc(Br)ccc2S(=O)(=O)N1Cc1cn(Cc2ccc(Br)cc2)nn1	/	7	/	/	/	/
COc1ccccc1Cc1c(-c2ccccc2)nc2ccc(C)cn12	/	4	/	/	/	/
CCc1nc(SCC(=O)Nc2cc(C)ccc2OC)c2c(C)c(C)sc2n1	-1	35*	-1	23	4	2
CCOc1cc(C(=O)Nc2ccc(S(=O)(=O)Nc3cc(C)on3)cc2)cc(OCC)c1OCC	1	41*	8	-6	34	8.4*
CCn1c(C)c(/C=N/Nc2nc3ccccc3s2)c2ccccc21	17	47*	7	20	32	15*
CCCC(C)C(=O)NC1CCCCN(C)C1=O (configuration not stated)	/	3	/	/	/	/
CC1(C(=O)NS(=O)(=O)c2ccc(Cl)s2)CCN1C(=O)Cc1ccc(-c2ccccc2)cc1 (configuration not stated)	3	74*	/	-7	75*	38*
CC(C)Cc1nn2c(N)c(/C=C3\C=Nc4ccccc43)c(=O)nc2s1	13	38*	2	-9	62*	21*
O=C(N[C@@H](Cc1c[nH]c2ccccc12)C(=O)O)C1CCN(S(=O)(=O)c2ccc(Cl)cc2)CC1	2	35*	-2	-4	29	8.2*
O=[N+]([O-])c1ccc(S(=O)(=O)Nc2nc(-c3ccccc3)cs2)cc1	-2	66*	0	39	41*	11*
CN(C)c1ccc(/C=C/c2ccc3ccccc3n2)cc1	-1	/	-24	3	/	/
COc1ccc(-c2cc(C(=O)NN=Cc3ccc(O)c(OC)c3)[nH]n2)cc1	/	8	/	/	/	/
SMILES	NadD block	rCAG RNA binder	NR3A LBD binder	FAS TE block	rCAG binder conf	dCAG dye counter	others
COc1ccc(Cc2nnc(SCC(=O)Nc3cc(Cl)ccc3OC)[nH]c2=O)cc1	1	51*	-2	-4	50*	16*
C[C@@H]1[C@@H](O)C[C@@]2(C[C@H](O)c3ccccc3O2)O[C@H]1c1ccccc1	/	0	/	/	/	/
CCOC(=O)c1c(-c2ccccc2)csc1N1C(=O)Nc2ccccc2N1O	-1	50*	-2	-5	38*	8.8*
CCOc1cc(/C=C2/SC(=S)NC2=O)ccc1OC(=O)c1ccco1	8	72*	-2	-2	79*	43*
COC(=O)C1CN(Cc2cn(Cc3ccc(Cl)cc3)nn2)CCS(=O)(=O)N1Cc1ccc(C)cc1 (configuration not stated)	/	-1	/	/	/	/
CC(=O)c1sc2nc(CSc3nnnn3-c3ccccc3)[nH]c(=O)c2c1C	18	39*	1	4	49*	29*
COC(=O)C1CN(CCO)CCS(=O)(=O)N1Cc1cn(Cc2ccc(C)cc2)nn1 (configuration not stated)	/	0	/	/	/	/
Cc1ccc(C(=O)C2CCN(CC(=O)NCc3cccs3)CC2)cc1	/	5	/	/	/	/
CCOC(=O)c1cccc(NC(=O)CN(C)S(=O)(=O)c2cc3ccccc3s2)c1	/	6	/	/	/	/
Cc1nc2cc(-c3ccsc3-n3c(C)ccc3C)[nH]n2c(=O)c1Cl	16	51*	0	5	60*	26*
Cc1cc(Cl)ccc1Oc1ccccc1C(=O)CC#N	4	38*	-2	5	23	7.6*
Cc1cc(C(=O)Nc2ccc(S(=O)(=O)N3CCOCC3)cc2)c(C)o1	-3	-1	1	5	/	/
C(=C\c1ccccc1)/CSc1nnc(Cc2cccs2)n1-c1ccccc1	/	1	/	/	/	/
CN1C(=O)C[C@@](C#N)(C(=O)N2CCCC2)[C@H]1c1ccccc1	/	3	/	/	/	/
COc1ccc(C)cc1NC(=O)C(Sc1nnc(Nc2cc(C)ccc2OC)s1)c1ccccc1 (configuration not stated)	8	11	1	12	/	/
COc1cccc(/C=C2\Oc3cc(OCC(=O)N4CCC[C@H]4C(=O)O)ccc3C2=O)c1	8	37*	0	-2	44*	13*
O=C(CN1C(=O)/C(=C/c2ccco2)SC1=S)Nc1ccc(O)c(C(=O)O)c1	6	88*	4	-1	82*	47*
CC(C)(C)c1ccc2c(c1)OC(C(=O)N/N=C\c1ccc(-c3cccc(C(=O)O)c3)o1)CO2 (configuration not stated)	28	41*	-7	23	77*	43*
C[N+]1=C(N)NC2=C3CCCCC3n3c(=O)n(-c4ccccc4)c(=O)n3C2C1 (configuration not stated)	/	9	/	/	/	/
C[C@H](O)[C@@H]1CN2CCc3c([nH]c4cccc(-c5ccccc5)c34)[C@@H]2C[C@@H]1N(C)CC1CCCCC1	/	6	/	/	/	/
O=C(Nc1ccc(F)cc1)OCCCN1C(=O)CCC12CCCCC2	/	0	/	/	/	/
Cc1ccccc1S(=O)(=O)NC(=O)C1(C)CCN1C(=O)CCc1ccc(Cl)cc1Cl (configuration not stated)	-7	44*	/	-6	33	6.1*
